Test results taken from PubChem BioAssay (EPA / NIEHS).
Records with an inconclusive call do not appear. Active and inactive are the calls of the source. How the source made its calls: active means hit-call score of the fitted dose curve at least 0.9, where 1 is the maximum; inconclusive means response in the unintended direction; inactive means score below 0.9.

Columns and labels:
[1] = TOX21_p53_BLA_p2_viability: Viability Assessment in the Tox21 HCT-116 p53 Agonism Beta-lactamase Assay, Phase 2 (AID 2283591);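 further: compound exposure lasted 16 h at 37 °C; actives lower the ATP signal meaning cytotoxicity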
How it was run: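 Cytotoxicity readout: CellTiter-Glo ATP luminescence, 30 min at room temperature, after the beta-lactamase read. Cells were HCT116 exposed 16 h at 37C to compounds pin-transferred at 217-fold dilution from DMSO stocks.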

[2] = molecular target: Cellular tumor antigen p53 (Homo sapiens) (UniProt P04637); test: TOX21_p53_BLA_p2_ratio: Tox21 HCT-116 p53 Agonism Beta-lactamase Assay, Ratio, Phase 2 (AID 2283592)
Sequence of Cellular tumor antigen p53 (Homo sapiens) (P04637 whole entry, looked up): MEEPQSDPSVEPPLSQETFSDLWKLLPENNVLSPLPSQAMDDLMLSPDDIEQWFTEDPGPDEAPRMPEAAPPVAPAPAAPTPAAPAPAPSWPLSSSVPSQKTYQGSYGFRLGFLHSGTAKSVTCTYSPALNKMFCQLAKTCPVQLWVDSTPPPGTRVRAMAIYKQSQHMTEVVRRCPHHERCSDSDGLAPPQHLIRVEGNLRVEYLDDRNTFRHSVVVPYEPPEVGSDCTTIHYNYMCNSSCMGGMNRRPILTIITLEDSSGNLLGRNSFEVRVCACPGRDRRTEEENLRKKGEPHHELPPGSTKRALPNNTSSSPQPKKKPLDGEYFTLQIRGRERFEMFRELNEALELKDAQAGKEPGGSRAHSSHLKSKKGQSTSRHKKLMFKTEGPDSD
How it was run: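 Ratio endpoint: beta-lactamase cleavage of CCF4-AM, blue (460 nm) over green (530 nm). HCT116 reporter line; 16 h treatment, 37C; substrate 2 h RT.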

[3] = TOX21_p53_BLA_p3_viability: Viability Assessment in the Tox21 HCT-116 p53 Agonism Beta-lactamase Assay, Phase 3 (AID 2283593);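 further: cells exposed to compound for 16 h before reading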
How it was run: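 Cellular ATP was quantified by CellTiter-Glo luminescence, read after 30 min at room temperature. Beforehand, HCT116 cells (4000/well) received compound 5 h post-seeding, 217-fold diluted from DMSO, then incubated 16 h at 37C.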

[4] = molecular target: Cellular tumor antigen p53 (Homo sapiens) (UniProt P04637); test: TOX21_p53_BLA_p3_ratio: Tox21 HCT-116 p53 Agonism Beta-lactamase Assay, Ratio, Phase 3 (AID 2283596)
How it was run: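 Cells were seeded at 4000/well, rested 5 h at 37C, then dosed with DMSO compound solutions (217-fold dilution) for 16 h. CCF4-AM substrate was loaded for 2 h at room temperature, and the 460/530 nm emission ratio was fitted for gain of signal versus DMSO.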

[5] = TOX21_p53_BLA_p4_viability: Viability Assessment in the Tox21 HCT-116 p53 Agonism Beta-lactamase Assay, Phase 4 (AID 2283597);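 further: hits lower the luminescence signal meaning cytotoxicity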
How it was run: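 Cytotoxicity was inferred from loss of CellTiter-Glo luminescence. HCT116 cells had been dosed with compounds after 5 h plating, incubated 16 h at 37C and 5% CO2, and exposed to the CCF4-AM substrate for 2 h.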

[6] = TOX21_p53_BLA_p5_viability: Viability Assessment in the Tox21 HCT-116 p53 Agonism Beta-lactamase Assay, Phase 5 (AID 2283600)
How it was run: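 Luciferase-coupled ATP quantitation of cells treated for 16 h (37C, 5% CO2) with test chemicals delivered in DMSO via a 217-fold dilution; 4000 cells/well; reagent incubated 30 min at room temperature before luminescence reading.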

[7] = molecular target: Cellular tumor antigen p53 (Homo sapiens) (UniProt P04637); test: TOX21_p53_BLA_p5_ratio: Tox21 HCT-116 p53 Agonism Beta-lactamase Assay, Ratio, Phase 5 (AID 2283599)
How it was run: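 Beta-lactamase reporter ratio (blue 460 nm over green 530 nm, 405 nm excitation) after 2 h CCF4-AM loading, in HCT-116 cells exposed 16 h at 37 C to compounds pinned at 217-fold dilution. Increases relative to DMSO baseline scored.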

[8] = molecular target: Cellular tumor antigen p53 (Homo sapiens) (UniProt P04637); test: TOX21_p53_BLA_p4_ratio: Tox21 HCT-116 p53 Agonism Beta-lactamase Assay, Ratio, Phase 4 (AID 2283601)
How it was run: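 Signal is the blue/green (460nm/530nm) ratio of cleaved versus uncleaved CCF4-AM substrate, read after 2 h substrate loading. Cells were HCT116 carrying the p53-responsive beta-lactamase reporter, dosed 16 h at 37C, 5% CO2; CellTiter-Glo measured in parallel.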

Measured: AC50

BrCCc1ccccc1
inactive: [1] | [2] | [3] | [4] | [5] | [6]

Oc1cc(Cl)cc(Cl)c1
inactive: [1] | [3] | [4] | [5] | [8]
active: [2] 79 µM | [7] 85.2 µM

ClC(Cl)(Cl)Cl
inactive: [1] | [2] | [3] | [4] | [5] | [7] | [8]

Cc1ccccc1-n1c(C)nc2ccccc2c1=O
inactive: [1] | [2] | [3] | [4] | [5] | [7] | [8]
